Assay results taken from ChEMBL document CHEMBL3988442, “University of Dundee, Small-Polar-MMV Screening Library” (2021).
Hit rate of the full screen: of about 48,000 compounds, about 13,000 (27%) showed an effect of 50% or more. This is one part of the list.

Each molecule was assayed on Wolbachia pipientis (assay: Anti-Wolbachia Cell-Based Screen). Details: 5 µM.
Type: functional
Parameters: scale not given: in the data most compounds retested in dose-response had high values

SMILES | Percent Effect
O=C(C1CCC2(CCN(CC3CCOCC3)CC2)O1)N1CCCCO1.O=C(O)C(F)(F)F (centres undefined) | -16.72%
c1ccc2oc(CCCN3CCOC(Cn4cccn4)C3)nc2c1 (centres undefined) | -3.137%
Cc1cncc(C2CCCN(C(=O)c3ccc(C)[nH]c3=O)C2)n1 (centres undefined) | 1.082%
CCN(Cc1nc(C2CC2)no1)Cc1ccc(C#N)cc1F | -4.842%
Cc1ccc(NC(=O)N2CCCC(O)(CO)CC2)cc1Cl (centres undefined) | -14.19%
Cc1cnc(N2CCCC3(CCOCC3)C2)nc1 | 109.2%
CC(=O)N1CCC(CCNC(C)c2cc(F)cc(F)c2)CC1 (centres undefined) | -11.21%
CC1CCC(NS(=O)(=O)CC(=O)NCC2CCC2)CC1 (centres undefined) | 101.5%
Fc1cccc(N2CCCC3(C2)CN(c2cnccn2)CCO3)c1 (centres undefined) | 1.052%
CNC(=O)N1Cc2cc(F)ccc2C2(CCN(C)CC2)C1.Cl | 3.324%
Cc1ccc(CN2CCOC3(CCCN(c4cccc(F)c4)C3)C2)o1.O=C(O)C(F)(F)F.O=C(O)C(F)(F)F (centres undefined) | -11.31%
CC(NCCN1CCN(C(=O)C2CCCC2)CC1)c1nccs1 (centres undefined) | 4.028%
Cc1cnn(CC2CCCCN2C(=O)c2cccc(C(N)=O)c2)c1 (centres undefined) | 110.6%
CN(C)[C@@H]1CN(Cc2ccccc2O)C[C@H]1c1cn(C)c2ccccc12.Cl | 136.4%
CC(=O)N1CCc2c(nc(N(C)C)nc2NC(C)Cc2cccs2)C1 (centres undefined) | 16.87%
CC(O)CN1CCN(C(=O)c2ccnc(N(C)C)c2)CC1 (centres undefined) | -11.32%
CC(=O)NCCn1ccc(-c2ccccn2)n1 | 104.5%
Cc1ncsc1CCN(C)Cc1ccc(Br)o1 | 8.382%
COCCN(C)C[C@@H]1CN(C(=O)c2c(C)cccc2OC)C[C@@H]1CO | 2.605%
COc1c(CNC2CCc3c(F)cccc32)c(C)nn1C.Cl (centres undefined) | 125.6%
Cc1nc[nH]c1-c1nccn1CCN(C)S(C)(=O)=O | -5.143%
O=C(C1CC1)N1CC[C@@H]2[C@H](CC1)N(Cc1cccnc1)CCS2(=O)=O.O=C(O)C(F)(F)F.O=C(O)C(F)(F)F | 101.3%
CCc1noc(CNc2ccc(F)cc2OCC2CC2)n1 | -5.752%
COCCNC(=O)[C@]12COC[C@H]1CN(C1CCOCC1)C2 | -42.69%
Cn1ncc(NC(=O)Cn2cc(-c3ccc(F)cn3)cn2)n1 | 2.479%
COCCN1CCN(Cc2ccc(C(C)=O)cc2)[C@H]2CS(=O)(=O)C[C@H]21 | -2.157%

SMILES | Percent Effect
Cc1cccc(=O)n1CCCNc1nc(N(C)C)nc2c1CCNCC2 | -26.54%
Cc1cc(C)cc(C(=O)NCCCC2(C3OCCO3)CCOCC2)c1 | 11.75%
COc1ccc(-c2c(C)nn3c(=N)c(C#N)n[nH]c23)cc1 | 88.05%
Cc1noc(C)c1C(=O)NCCc1cccs1 | -0.0309%
Cc1ncccc1C(=O)NC1(c2cccc(F)c2)CCOCC1 | -2.77%
CNC(=O)c1cc(-n2ccnc2-c2cnc(N(C)C)nc2)ccc1OC | -13%
CN(CC(=O)NC(Cc1ccccc1)C1CCCC1)S(C)(=O)=O (centres undefined) | 1.289%
c1cnc(NCC2Cn3nnc(-c4ccoc4)c3CO2)nc1 (centres undefined) | 9.551%
CS(=O)(=O)N1CC[C@]2(C[C@H](Oc3ccccn3)CO2)C1.O=C(O)C(F)(F)F | 1.633%
Cc1cccnc1N1CCN(Cc2cc(O)c3cccc(F)c3n2)CC1 | -4.875%
CCc1noc(C)c1C(=O)N1CCCC1Cn1cc(C)cn1 (centres undefined) | 5.124%
O=C1NCC2(CCCN(c3ncnc4c3CCC4)CC2)O1 (centres undefined) | 82.73%
CC(C)Oc1nnc(SCC(=O)NCC(=O)N2CCCC2)s1 | 11.98%
CCCS(=O)(=O)N1Cc2ccnn2CC(c2nc(C)no2)C1.O=C(O)C(F)(F)F (centres undefined) | -10.4%
Cc1ccc(NC(=O)NC(C)c2nc[nH]n2)s1 (centres undefined) | 10.15%
CN(C)C(=O)NCc1nnc2n1CCN(Cc1ccsc1)C2 | 3.865%
CCc1ccc(S(=O)(=O)Nc2cn(C)cc(Br)c2=O)cc1 | -15.07%
Cc1cc(C)n(CC2CCCN2Cc2cccc(C#N)c2)n1 (centres undefined) | -4.614%
COCCO[C@@H]1CCN(Cc2csc(C)n2)[C@H]1Cc1ccccc1.O=C(O)C(F)(F)F | -4.722%
COC(=O)CC1c2cccnc2C(=O)N1Cc1ccccc1 (centres undefined) | 107.1%
CC(C)c1noc(C(C)N2CCN(Cc3noc(C(C)(C)C)n3)CC2)n1 (centres undefined) | 117.7%
COc1ccc(C(C)NCc2c[nH]nc2C)cc1OC.Cl (centres undefined) | -6.737%
CCCC1(NC(=O)C(c2ccc(F)cc2)N(C)C)CC1 (centres undefined) | 19.19%
CCn1cnnc1CNC(=O)CCC(=O)c1ccc2c(c1)OCCO2 | 5.212%
COc1ccc(CCN2CC(c3nc(CSC)no3)CCC2=O)cc1 (centres undefined) | -1.637%
Cc1cnn(CC(C)NCc2c(C)nn(Cc3ccccc3)c2C)c1 (centres undefined) | -7.761%

SMILES | Percent Effect
O=C(c1ccc(-n2ccnc2)nn1)N1CCCC1CCc1ccccc1 (centres undefined) | 7.406%
CCOCc1ccc(NC(=O)C(C)C)cc1 | 2.83%
O=C(O)C(F)(F)F.c1coc(CN2CCO[C@H]3[C@@H](OCC4CC4)CC[C@@H]32)c1 | 73.75%
CCOC(=O)[C@]12CCCN(Cc3cccs3)C[C@H]1CN(C(C)=O)C2.O=C(O)C(F)(F)F | 93.24%
O=C(C1CC=CC1)N1CCCn2nnc(CNc3ncccn3)c2C1 | 108.6%
CCn1ncc2c1C(COCC1CC1)N(Cc1nccs1)CC2.O=C(O)C(F)(F)F.O=C(O)C(F)(F)F (centres undefined) | -10.7%
Cc1cc(NC(=O)CN(C)CC2CCCN2c2cccnn2)n(C)n1 (centres undefined) | -5.162%
Cc1nc(CN2C(=O)COC3(CCN(Cc4nccs4)CC3)C2C)cs1.O=C(O)C(F)(F)F (centres undefined) | -7.401%
CCn1ccnc1CN1CCC(=O)N(CC2CC2)C(C(C)C)C1 (centres undefined) | -13.21%
CSCCC(=O)N1CCCC1c1ccsc1 (centres undefined) | -16.09%
CCCc1nc(CN2CCc3c(ncn3C3CC3)C2)cs1 | 72.74%
CNc1ccnc(N2C[C@@H]3CC[C@H](C2)N(CCOC)C3=O)n1 | -5.532%
CC(SCC(=O)NC(N)=O)c1ccc(Cl)cc1 (centres undefined) | 8.768%
CC(C)c1nc(CCN(C)C(=O)C2COc3ccccc3C2)no1 (centres undefined) | -22.02%
O=C1CCC(C(=O)NCCOc2cccc(Cl)c2Cl)CN1 (centres undefined) | -0.2416%
CCOCCN1CCN(Cc2nnc(C3CC3)o2)CC1C (centres undefined) | -16.34%
CC(C)NC(=O)[C@@H]1CCO[C@@H]2CCN(c3ncccn3)C[C@@H]21.O=C(O)C(F)(F)F | -3.581%
CCn1cc(-c2cncn2CCc2ccc3c(c2)OCCO3)cn1.Cl | 128.2%
O=C(O)CCN(Cc1ccc(F)c(F)c1)C(=O)C1CC1 | 170.7%
CC(C)Cc1cc(C(=O)NCC2CCCN(c3ccccn3)C2)on1 (centres undefined) | 8.718%
COc1ccc(CNCc2ccnc(N3CCOCC3)c2)cc1OC | -3.598%
CC(=O)N1CCCC1c1nnn2cc(-c3ccncc3)ccc12.O=C(O)C(F)(F)F (centres undefined) | 7.793%
O=C(C1SCCc2sccc21)N1CCC(O)CC1 (centres undefined) | -0.1428%
COc1cc(NC(=O)CCn2nc(-c3cccs3)oc2=O)cc(OC)c1 | 106.6%
Cc1nc2sccn2c1CNC1(c2ccccc2F)CCCC1.O=C(O)CC(O)(CC(=O)O)C(=O)O | 86.58%
CCOCC1CN(Cc2csc(C)n2)Cc2nccn2C1.O=C(O)C(F)(F)F (centres undefined) | -4.835%

SMILES | Percent Effect
CN1CC2(CCCN(C(=O)c3cnc4ccc(F)cc4c3O)C2)OC1=O (centres undefined) | -10.25%
N#CCCCS(=O)(=O)NC1(c2cccc(Cl)c2)CC1 | 95.05%
N#Cc1cccc(C(=O)N2C[C@H]3CC[C@@H]2CN(C(=O)C2CCC2)C3)c1 | -9.215%
CN(Cc1cc2n(n1)CCCN(C(=O)N1CCCC1)C2)Cc1nccs1 | 94.61%
CCCC(O)CN1CC(C)(C)CN(C(=O)c2ccc(Cl)cc2)CC1=O (centres undefined) | 78.76%
Cc1nn(C)c2c(N3CCN(C(=O)C4CCC4)CC3)ncnc12 | 3.567%
CC1=C(c2ccc(C(C)C)cc2)S(=O)(=O)N=C1N1CCc2ccccc21 | 127.3%
CC1N(CC2CC2)C(=O)COC12CCN(C(=O)c1ccno1)CC2 (centres undefined) | -9.759%
CN(C)CCN1CCCC12CCN(C(=O)c1ccoc1)CC2.O=C(O)C(F)(F)F.O=C(O)C(F)(F)F | 109.3%
COc1ccc(Cl)cc1-c1cc(NC(=O)C2COCCO2)[nH]n1 (centres undefined) | -1.485%
CSCc1noc(C2CCC(=O)N(CCCN3CCCC3=O)C2)n1 (centres undefined) | -15.49%
CC(C)NC(=O)[C@H]1CCS(=O)(=O)[C@@H]2CN(c3ncc(F)cn3)C[C@H]12 | -13.53%
O=C(Nc1nncs1)c1ccc(-n2cnnn2)cc1 | -0.9565%
CC(NC(=O)CCN1CCOC1=O)(c1ccccc1)c1ccccc1 | 8.215%
CC(=O)c1cc2ncc(C(=O)NC3CCCC3)cc2[nH]1 | 115.8%
CCCc1ccc(C(=O)N2CCc3c(nc(C)nc3N(C)C)C2)cc1 | 96.2%
Cc1cc2n(n1)CC(CNCc1ccnc(-n3ccnc3C)c1)CN2 (centres undefined) | -4.434%
Cc1cc(C(C)NC(=O)N2CCC(n3cncn3)CC2)c(C)s1 (centres undefined) | 2.137%
CN(C)c1ccc(CN2CCN(c3ccc(C#N)cc3)C(=O)C2)cn1 | 27.75%
COCC1CN(Cc2cc(C)on2)Cc2cn(CC3CC3)nc21 (centres undefined) | -5.451%
CCn1cnnc1CNC(=O)C1COc2ccc(Cl)cc2C1 (centres undefined) | -2.501%
Cc1ccc(CN2Cc3nccn3CC(Cn3cccn3)C2)s1.O=C(O)C(F)(F)F (centres undefined) | 93.7%
O=C(NCc1cc[nH]n1)NCC(c1ccccc1Cl)N1CCCC1 (centres undefined) | 3.552%
CCNc1ncc(C(=O)N2Cc3nc(C)[nH]c(=O)c3C2)cn1 | 110.8%
COc1ccc(C(=O)N2CCCC2c2cnn(C)c2)cn1 (centres undefined) | 112.3%
CCCN1CC2(CCN(C)CC2)CC1C(=O)NCCn1cccn1 (centres undefined) | 6.399%
